CYP2C9 act: human CYP2C9 activators, primary screen, biochemical, luminescence. Cytochrome P450 2C9 (Homo sapiens), P11712. recombinant CYP2C9, luciferin-H conversion; active compounds read high; factor 1 = untreated enzyme, 0 = blocked. activation factor at 5 µM. hit rate 1.4% among 96,000;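 active means activation factor of 2 or more for CYP2C9 at a 5 µM dose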;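 further: 0 = sulfaphenazole-blocked wells and 1 = vehicle-only wells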
CYP2C19 inh: blockers of cytochrome P450 2C19 activity – biochemical, luminescence, ADME assay, primary screen; P33261; CYP2C19 Supersomes, luciferin-H EGE luminescence, 30 min; inhibition, % at 5 µM; hit rate 21% among 96,000;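 active means CYP2C19 inhibition above a set limit at 5 µM in the primary screen, cut at about 50% in these data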;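 further: plate controls were negative control wells for no effect and 2.5 mM tranylcypromine positive control for full effect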
Target sequence (P33261 whole entry, looked up): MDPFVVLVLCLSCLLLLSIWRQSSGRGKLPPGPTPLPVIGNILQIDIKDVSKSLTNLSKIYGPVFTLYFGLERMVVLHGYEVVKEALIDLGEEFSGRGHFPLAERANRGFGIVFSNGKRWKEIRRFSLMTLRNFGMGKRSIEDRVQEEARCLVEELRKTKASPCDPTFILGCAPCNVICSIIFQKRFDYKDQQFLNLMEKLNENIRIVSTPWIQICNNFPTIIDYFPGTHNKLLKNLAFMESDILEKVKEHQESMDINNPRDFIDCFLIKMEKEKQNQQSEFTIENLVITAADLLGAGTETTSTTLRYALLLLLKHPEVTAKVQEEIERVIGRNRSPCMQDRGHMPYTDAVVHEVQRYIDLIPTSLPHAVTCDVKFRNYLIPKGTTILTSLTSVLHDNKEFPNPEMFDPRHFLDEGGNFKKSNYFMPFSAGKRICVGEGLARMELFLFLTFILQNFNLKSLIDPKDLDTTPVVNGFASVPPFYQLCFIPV
Cav3 T inh: Cav3.2 calcium influx blockers – cell-based, Fluo-4 calcium fluorescence, FDSS, MLSMR library, primary screen; Cav3.2-expressing cells; active compounds read low; B-score at 10 µM; AID 449739, 2010; hit rate 4% among 100,000; Voltage-dependent T-type calcium channel subunit alpha-1H (Homo sapiens), O95180;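 active means single-dose well whose peak fluorescence ratio is a statistical outlier from its plate by either plate-standardised score or position-corrected B-score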
CYP2C19 act: human CYP2C19 activators, primary screen, biochemical, luminescence; Cytochrome P450 2C19 (Homo sapiens), P33261; recombinant CYP2C19, luciferin-H EGE luminescence; active compounds read high; 0 = fully inhibited enzyme, 1 = untreated enzyme; activation factor at 5 µM; 96,000 tested, under 10 active;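 active means activation factor of at least 2 at 5 µM in the primary screen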;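 further: 0 = wells with 2.5 mM tranylcypromine and 1 = vehicle-only wells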
CYP2C9 inhib: blockers of cytochrome P450 2C9 activity – biochemical, luminescence, ADME assay, primary screen; P11712; CYP2C9 Supersomes, luciferin-H conversion; inhibition, % at 5 µM; hit rate 20% among 96,000;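 active means blocking of liver enzyme CYP2C9 beyond about 50% at 5 µM, limit read from the data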
Numbers without * were called inactive; nt = no result shown. Shown are actives, neighbours in structure and some others; about 27% of the full set was active somewhere.

SMILES	CYP2C9 act	CYP2C19 inh	Cav3 T inh	CYP2C19 act	CYP2C9 inhib
CCOC(=O)c1c(NC(=O)c2cccs2)sc2c1CCC2	0.8	19.5	-1.26	0.8	23.1
CCC(C)(C)n1nnnc1C(c1cc2cc(C)cc(C)c2[nH]c1=O)N1CCN(C(=O)c2ccco2)CC1 (centres undefined)	0.7	5.0	nt	0.9	33.1
COC(=O)c1ccccc1NC(=O)C1CCCC1	1.4	57.1*	-0.0186	0.4	-39.3
CC(C)c1ccc(C2NC(=O)NC3=C2CCc2ccccc23)cc1 (centres undefined)	0.8	26.0	nt	0.7	21.5
CC(C)OC(=O)CCC(=O)Nc1nc2ccccc2s1	0.3	81.1*	-1.45	0.2	66.4*
Cc1ccc(NC(=O)CSC(N)=O)cc1Cl	0.6	29.6	-6.25*	0.7	42.3
Cc1cc(NC(=O)C2CCCCC2C(=O)O)no1 (centres undefined)	1.2	-13.9	0.127	1.1	-21.8
C=C1CCC(C)C(C)(CCC2=CCOC2=O)C/C=C\C=C/1C(=O)O (centres undefined)	nt	nt	-3.88*	nt	nt
c1ccc2c(c1)ncn2CCC1CCCCC1	0.4	92.2*	-0.761	0.1	58.0*
CCC(C)(C(=O)NC1CCCC1)N(C(=O)c1cnccn1)c1c(C)n(C)n(-c2ccccc2)c1=O (centres undefined)	1.1	-14.3	nt	1.1	-11.7
CCC(Sc1ncccc1C(=O)OC(C)C)C(=O)NCc1ccco1 (centres undefined)	0.5	54.9*	-0.139	0.5	49.9
COC(=O)c1cnc(SC)nc1C	0.9	24.3	nt	0.8	5.2
C=CCN(CC=C)Cc1c(C)[nH]c2ccc(C(=O)OCC)cc2c1=O	0.8	13.9	0.269	0.9	18.5
COc1ccc2c(Cl)c(C(=O)NN)sc2c1	0.4	81.7*	-0.071	0.2	56.5*
Cc1sc(NC(=O)CN2CCOCC2)nc1-c1ccc2c(c1)CCN2S(=O)(=O)c1ccccc1	0.9	7.4	-0.221	0.9	14.1
Cc1cc(C(=O)Cn2nnc3ccccc3c2=O)c(C)n1Cc1cccs1	0.3	97.3*	-3.5*	0	71.1*
Cc1noc(C)c1COC(=O)c1cccc(S(=O)(=O)N2c3ccccc3CC2C)c1 (centres undefined)	0.2	58.6*	-1.9	0.4	80.1*
Cc1nc(C(=O)Nc2cc(Cl)ccc2Cl)nn1-c1cc(OC(C)C)c(Cl)cc1Cl	0.1	20.4	nt	0.8	86.6*
COC(=O)[C@H]1C[C@@H]1[C@H](NC(=O)c1cnccn1)c1ccccc1	nt	nt	0.532	nt	nt
Cc1ccc(S(=O)(=O)N=S(CC2CC2(Cl)Cl)CC2CC2(Cl)Cl)cc1 (centres undefined)	0.6	62.3*	-1.02	0.4	43.9
COC(=O)C1N2C(=O)[C@@H](NC(=O)COc3ccccc3)[C@H]2SC1(C)C (some centres undefined)	nt	nt	0.36	nt	nt
CCC(C)(C)n1nnnc1C(c1ccc(C)cc1)N(Cc1ccco1)Cc1cccs1 (centres undefined)	0.1	-3.8	-5.77*	1	90.5*
CCOC(=O)c1sc(N)c(C#N)c1CSc1nnc(C2CC2)n1N	0.3	87.9*	0.00666	0.1	74.1*
Cc1ccn2cc(-c3ccc(S(=O)(=O)N4CCOCC4)cc3)nc2c1	0.8	6.3	nt	0.9	15.0
Cc1cc(C)cc(NC(=O)C2CCN(S(=O)(=O)c3c(C)n[nH]c3C)CC2)c1	1.7	21.6	-0.316	0.8	-72.5
SMILES	CYP2C9 act	CYP2C19 inh	Cav3 T inh	CYP2C19 act	CYP2C9 inhib
O=C(O)C1CCCN1C(=O)c1cccs1 (centres undefined)	nt	nt	-3.28	nt	nt
Cc1ccc(SCc2[nH]nc3c2C2(C(=O)Nc4ccc([N+](=O)[O-])cc42)C(C#N)=C(N)O3)cc1 (centres undefined)	0.5	33.5	-2.9	0.7	52.5*
CCOc1ccc(-c2[nH]ncc2Oc2ccccc2OC)c(O)c1	0	99.3*	-0.455	0	98.3*
O=C(CSc1nnc(-c2cccnc2)n1Cc1ccco1)c1ccc2ccccc2c1	0.5	23.7	0.853	0.8	47.7
COc1ccc(/C=N/NC(=O)CSCC(=O)Nc2ccccc2)cc1OC	0.9	-12.6	0.00104	1.1	5.9
COc1ccc(N(CC(=O)NCc2cccs2)S(=O)(=O)c2c(C)n[nH]c2C)cc1	0.7	73.2*	-0.481	0.3	31.8
O=C(CSc1nc2ccccc2[nH]1)N1CCN(S(=O)(=O)c2ccc(Cl)cc2)CC1	0.8	8.1	-2.48	0.9	18.0
CC1CCC(NC(=O)c2cnccn2)CC1 (centres undefined)	0.7	23.4	-0.245	0.8	34.6
O=C(c1ccc(S(=O)(=O)Nc2ccc(F)cc2)cc1)N1CCN(C(=O)c2ccco2)CC1	0.3	44.3	-0.208	0.6	75.0*
COc1ccc(OCC(=O)Nc2cccc(-c3nc4ccccc4o3)c2)cc1	0.7	38.1	0.289	0.6	34.2
O=C(Nc1ccc2c(c1)OCCO2)C1CCN(S(=O)(=O)c2cccs2)CC1	0.4	66.7*	0.0488	0.3	57.9*
CCCOC(=O)c1ccc(Oc2cn[nH]c2-c2ccc(OC)cc2O)cc1	0	96.6*	nt	0	99.1*
CC(C)(C)c1ccc(OCc2ccc(C(=O)N/N=C/c3ccc([N+](=O)[O-])cc3)o2)cc1	0.6	10.3	-3.77	0.9	40.3
COc1cc(NC(=O)c2cc(-c3cccnc3)nc3ccc(C)cc23)c(OC)cc1Cl	1.1	-1.1	nt	1	-10.0
COc1ccc(NC(=O)NCc2cccnc2)cc1OC	0.6	31.8	1.12	0.7	36.6
NC(=O)c1nsnc1-c1ccccc1O	0.8	-3.7	0.596	1	15.5
COc1ccccc1CCNC(=O)CCn1c(=O)oc2ccccc21	0.6	82.6*	0.144	0.2	44.1
CCOC(=O)C1=C(C)NC(=O)C(C#N)C1c1ccncc1 (centres undefined)	0.5	4.6	0.341	1	50.4*
CC(C)c1ccc(/C=c2\sc3nc(-c4ccncc4)nn3c2=O)cc1	0.4	27.2	2.69	0.7	57.8*
O=C(c1cnn2c(C(F)(F)F)cc(-c3cccs3)nc12)N1CCN(C(c2ccccc2)c2ccccc2)CC1	nt	nt	-4.22*	nt	nt
COC(=O)c1cc(NC(=O)CC2SC(=Nc3ccccc3)N(CCc3c[nH]c4ccccc34)C2=O)cc(C(=O)OC)c1 (centres undefined)	0.2	4.9	-0.115	1	80.6*
CC1Oc2ccccc2N(Cc2ccccc2F)C1=O (centres undefined)	0.3	89.8*	-1.94	0.1	66.9*
O=C(NCc1ccccc1C(F)(F)F)C1CC(c2ccc(C(F)(F)F)cc2)=NO1 (centres undefined)	nt	nt	-2.35	nt	nt
CC(=O)Nc1c(C#N)c(C(C)(C)C)cn1C	1.2	-10.5	-0.431	1.1	-21.6
O=C(COc1ccc(Cl)cc1Cl)Nc1ccc2nc3n(c(=O)c2c1)CCCC3	0.5	21.0	-0.617	0.8	46.5
